The source made the active and inactive calls. How the source made its calls: active means hit-call score of the fitted dose curve at least 0.9, where 1 is the maximum; inactive means score below 0.9.

22 compounds from PubChem BioAssay (EPA / NIEHS) can be followed below.

Conditions in all cases: mRNA level, 48 h; actives raise or lower the signal
Read-out in experiment [1]: growth arrest and DNA damage 45 (GADD45G), GADD45G (gene 10912)
As to the kind of experiment: LTEA_HepaRG_GADD45G: Life Technologies and Expression Analysis (LTEA) Assay for growth arrest and DNA damage 45 (GADD45G) using HepaRG (AID 2283499). The method in brief:
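Concentration-response in HepaRG: 48 h dosing, 0.5% DMSO, highest level 100 uM. GADD45G expression by qRT-PCR, normalised to endogenous controls; bidirectional fit to DMSO.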

Read-out in experiment [2]: Glutamate-cysteine ligase regulatory (GCLM), GCLM (gene 2730)
The experiment can be described thus: LTEA_HepaRG_GCLM: Life Technologies and Expression Analysis (LTEA) Assay for Glutamate-cysteine ligase regulatory (GCLM) using HepaRG (AID 2283500). The gist of the method:
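Endpoint is GCLM transcript level by qRT-PCR, normalized to three housekeeping genes, after 48 h chemical exposure of human HepaRG cells (0.5% DMSO vehicle, top 100 uM, half-log dilutions). Fitting was bidirectional relative to DMSO.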

Read-out in experiment [3]: Glutathione S-transferase M3 (GSTM3), GSTM3 (gene 2947)
As to the kind of experiment: LTEA_HepaRG_GSTM3: Life Technologies and Expression Analysis (LTEA) Assay for Glutathione S-transferase M3 (GSTM3) using HepaRG (AID 2283501). The gist of the method: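 Expression of GSTM3 is determined by qRT-PCR in human liver HepaRG cells treated 48 h with an 8-point half-log range from 100 uM in 0.5% DMSO.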

Read-out in experiment [4]: Heat shock 70 kDa protein 1 (HSPA1A), gene 3303
As to the kind of experiment: LTEA_HepaRG_HSPA1A: Life Technologies and Expression Analysis (LTEA) Assay for Heat shock 70 kDa protein 1 (HSPA1A) using HepaRG (AID 2283502). The gist of the method:
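Cells were plated and cultured for 48 h, then switched to serum-free induction medium. Chemicals were added at eight half-log concentrations up to 100 uM for 48 h. RNA was then isolated and HSPA1A measured by qRT-PCR with bidirectional curve fitting against DMSO.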

Read-out in experiment [5]: Hypoxia-inducible factor 1-alpha (Homo sapiens) (UniProt Q16665)
As to the kind of experiment: LTEA_HepaRG_HIF1A: Life Technologies and Expression Analysis (LTEA) Assay for Hypoxia-inducible factor 1 (HIF1A) Trancription factor using HepaRG (AID 2283503). The method in brief:
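HIF1A transcript level read by qRT-PCR (ACTB, GAPDH, POLR2A normalization) after 48 h chemical exposure of HepaRG cultures. Eight half-log concentrations, top 100 uM, 0.5% DMSO vehicle, duplicates; bidirectional curve fit against DMSO baseline.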

Read-out in experiment [6]: 3-Hydroxy-3-Methylglutaryl-CoA Synthase 2 (HMGCS2), HMGCS2 (gene 3158)
The experiment can be described thus: LTEA_HepaRG_HMGCS2: Life Technologies and Expression Analysis (LTEA) Assay for 3-Hydroxy-3-Methylglutaryl-CoA Synthase 2 (HMGCS2) using HepaRG (AID 2283504). The gist of the method:
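This steatosis marker was read as HMGCS2 mRNA change in HepaRG cells treated 48 h with up to 100 uM chemical. Normalisation used housekeeping genes; activity in either direction was fitted relative to 0.5% DMSO vehicle.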

Read-out in the next experiment: HGF (gene 3082)
As to the kind of experiment: LTEA_HepaRG_HGF: Life Technologies and Expression Analysis (LTEA) Assay for Hepatocyte Growth Facto (HGF) using HepaRG (AID 2283505). The gist of the method:
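Using HepaRG monolayers kept in 0.5% DMSO, chemicals were tested in duplicate over eight half-log concentrations from 100 uM for 48 h. Endpoint: HGF mRNA change relative to DMSO, normalized to ACTB/GAPDH/POLR2A.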

Read-out in experiment [7]: Insulin Like Growth Factor 1 (IGF1), IGF1 (gene 3479)
As to the kind of experiment: LTEA_HepaRG_IGF1: Life Technologies and Expression Analysis (LTEA) Assay for Insulin Like Growth Factor 1 (IGF1) using HepaRG (AID 2283506). The gist of the method:
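Cells are thawed, plated and cultured 48 h, then exposed in duplicate to chemical (highest 100 uM, half-log steps, 0.5% DMSO) for another 48 h. Total RNA is analysed by Fluidigm qRT-PCR for IGF1 expression relative to vehicle.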

Read-out in experiment [8]: Intercellular Adhesion Molecule 1 (ICAM1), ICAM1 (gene 3383)
The experiment can be described thus: LTEA_HepaRG_ICAM1: Life Technologies and Expression Analysis (LTEA) Assay for Intercellular Adhesion Molecule 1 (ICAM1) using HepaRG (AID 2283507). The method in brief:
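Using the human liver line HepaRG, compounds are tested in duplicate over 48 h at concentrations up to 100 uM. Expression is determined by TaqMan qRT-PCR, normalized to endogenous controls, and analysed relative to 0.5% DMSO vehicle.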

Read-out in experiment [9]: Insulin-like growth factor-binding protein 1 (IGFBP1), IGFBP1 (gene 3484)
As to the kind of experiment: LTEA_HepaRG_IGFBP1: Life Technologies and Expression Analysis (LTEA) Assay for Insulin-like growth factor-binding protein 1 (IGFBP1) using HepaRG (AID 2283508). The gist of the method:
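HepaRG, 48 h, 8 conc. (max 100 uM, half-log), duplicates, 0.5% DMSO. Readout: TaqMan qRT-PCR, ACTB/GAPDH/POLR2A normalisation. Fit: bidirectional vs DMSO.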

Chain of Hypoxia-inducible factor 1-alpha (Homo sapiens) (Q16665 whole entry, looked up): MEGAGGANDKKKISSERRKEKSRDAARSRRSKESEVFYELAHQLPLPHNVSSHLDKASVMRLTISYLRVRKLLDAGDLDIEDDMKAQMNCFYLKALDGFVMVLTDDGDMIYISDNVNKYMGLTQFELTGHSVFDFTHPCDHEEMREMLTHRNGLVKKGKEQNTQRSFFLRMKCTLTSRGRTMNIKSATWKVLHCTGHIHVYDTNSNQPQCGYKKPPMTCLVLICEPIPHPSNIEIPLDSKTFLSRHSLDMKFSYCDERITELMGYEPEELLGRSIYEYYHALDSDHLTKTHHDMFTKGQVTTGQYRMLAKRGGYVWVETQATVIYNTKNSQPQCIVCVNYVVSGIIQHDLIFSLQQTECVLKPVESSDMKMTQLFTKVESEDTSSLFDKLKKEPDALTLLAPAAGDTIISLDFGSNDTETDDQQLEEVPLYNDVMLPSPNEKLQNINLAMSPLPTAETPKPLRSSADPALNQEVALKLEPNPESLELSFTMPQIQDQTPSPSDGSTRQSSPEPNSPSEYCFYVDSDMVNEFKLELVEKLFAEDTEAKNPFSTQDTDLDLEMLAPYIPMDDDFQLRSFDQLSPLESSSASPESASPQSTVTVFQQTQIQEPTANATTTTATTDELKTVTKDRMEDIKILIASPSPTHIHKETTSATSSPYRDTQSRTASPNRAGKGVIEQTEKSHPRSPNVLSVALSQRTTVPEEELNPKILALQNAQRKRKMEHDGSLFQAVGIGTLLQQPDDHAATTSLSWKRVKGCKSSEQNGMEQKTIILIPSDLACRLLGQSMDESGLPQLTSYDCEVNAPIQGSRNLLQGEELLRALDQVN

With `Cc1cccc(N)c1`, the outcome in experiment [1], in [2], in [3], in [4], in experiment [5] and in experiment [6] was inactive. In addition, the compound was classed as inactive (with HGF (gene 3082); in experiment [7]; in experiment [8]; in [9]).
For the compound `c1cc2c3c(cccc3c1)CC2`, the compound was called inactive in experiment [1], in [2], in [3], in experiment [4], in [5] and in experiment [6]. The result (with HGF (gene 3082); in experiment [7]; in experiment [8]; in [9]) was inactive.
`CC(C)(C)OOC(C)(C)C`: the compound was classed as inactive in [1], in [2], in experiment [3], in experiment [4], in experiment [5] and in experiment [6]. In addition, the compound was called inactive (with HGF (gene 3082); in [7]; in [8]; in [9]).
Consider `CC(C)(C)c1ccc(O)cc1`, for which the result in experiment [1], in experiment [2], in experiment [3], in experiment [4], in [5] and in experiment [6] was inactive. For the same compound, the call in [7], in experiment [8] and in [9] was inactive.
On to `[N-]=[N+]=[N-]`, for which the AC50 in experiment [1] was 78.1 µM (active); in [2], 95 µM (active); in [6], 77 µM (active); in experiment [7] it was 68.6 µM (active); in [9], 86.4 µM (active). In addition, the compound was classed as inactive (in experiment [3]; in experiment [4]; in experiment [5]; with HGF (gene 3082); in experiment [8]).
For `Cc1ccc(N)cc1N`, the result in experiment [1], in [2], in [3], in experiment [4], in experiment [5] and in [6] was inactive. Further, the result (with HGF (gene 3082); in experiment [7]; in experiment [8]; in experiment [9]) was inactive.
Consider `Cc1ccc(O)cc1C`, for which the compound was called inactive in experiment [1], in experiment [2], in experiment [3], in experiment [4], in experiment [5] and in experiment [6]. The compound was called inactive in experiment [7], in [8] and in experiment [9].
`CCCN(CCC)c1c([N+](=O)[O-])cc(C(C)C)cc1[N+](=O)[O-]`: the compound was called inactive (in [1]; in [5]; in experiment [6]; with HGF (gene 3082); in [8]; in [9]). For the same compound, the AC50 in [2] was 9.92 µM (active); in experiment [3], 3.04 µM (active); in experiment [4], 16.7 µM (active); in experiment [7] it was 71.1 µM (active).
`OCC1CO1` (stereo not drawn): the call in experiment [1], in [2], in experiment [3], in [4], in experiment [5] and in experiment [6] was inactive. Besides, the call (with HGF (gene 3082); in experiment [7]; in [8]; in [9]) was inactive.
`COCCOCCO`: the compound was classed as inactive in [1], in [2], in [3], in experiment [4], in experiment [5] and in [6]. The outcome (in the experiment with HGF (gene 3082); in experiment [7]; in experiment [8]; in [9]) was inactive.
For `O=P(Oc1ccccc1)(Oc1ccccc1)Oc1ccccc1`, the AC50 in [1] was 50 µM (active); in experiment [2], 50 µM (active); in [7] it was 4.15 µM (active); in [9], 37.8 µM (active). Moreover, the compound was called inactive (in experiment [3]; in [4]; with HGF (gene 3082); in [8]).
Regarding `ClC(Cl)(Cl)c1ccccc1`, the outcome in experiment [1], in [2], in experiment [3], in experiment [4], in experiment [5] and in [6] was inactive. Moreover, the call (with HGF (gene 3082); in experiment [7]; in experiment [8]; in experiment [9]) was inactive.
For `O=C(O)C1C(C(=O)O)C2(Cl)C(Cl)=C(Cl)C1(Cl)C2(Cl)Cl` (stereo not drawn), the compound was classed as inactive (in [1]; in [2]; in [3]; in experiment [4]; in experiment [6]; in the experiment with HGF (gene 3082)). Moreover, the compound was classed as inactive in experiment [7], in [8] and in experiment [9].
With `Nc1cc2c3c(c1)C(c1ccccc1)=N[C@@H](NC(=O)c1cccnc1)C(=O)N3CC2`, the call in [1], in experiment [2], in [3], in experiment [4], in experiment [5] and in [6] was inactive. For the same compound, the compound was called inactive (with HGF (gene 3082); in experiment [8]; in experiment [9]). Moreover, in [7], the AC50 was 11.8 µM (active).
On to `O=[N+]([O-])c1ccc(Cl)c(Cl)c1`, for which the outcome in [1], in experiment [2], in experiment [3], in [4], in [5] and in experiment [6] was inactive. The compound was classed as inactive (in the experiment with HGF (gene 3082); in [7]; in experiment [8]; in experiment [9]).
In the case of `CCOS(=O)(=O)OCC`, the result in experiment [1], in experiment [2], in [3], in experiment [4], in experiment [5] and in [6] was inactive. In addition, the result (with HGF (gene 3082); in experiment [7]; in [8]; in [9]) was inactive.
With `ClC(Cl)c1ccccc1`, the result in experiment [1], in experiment [2], in experiment [3], in experiment [4], in experiment [5] and in [6] was inactive. Moreover, the compound was called inactive (in the experiment with HGF (gene 3082); in experiment [7]; in experiment [8]; in experiment [9]).
As for `CC(Cc1ccc(OCC(=O)O)cc1)NCC(O)c1csc(C(F)(F)F)n1` (stereo not drawn), the compound was called inactive in [1], in experiment [2], in experiment [3], in experiment [4], in [5] and in [6]. Besides, the compound was called inactive (with HGF (gene 3082); in experiment [7]; in experiment [8]; in [9]).
Regarding `CSC(C)(C)C=NO`, the call in [1], in [2], in experiment [3], in experiment [4], in experiment [5] and in [6] was inactive. Also, the result (with HGF (gene 3082); in experiment [7]; in experiment [8]; in experiment [9]) was inactive.
For the compound `CCOP(=S)(Oc1ccc([N+](=O)[O-])cc1)c1ccccc1` (stereo not drawn), the AC50 is 65.7 µM (active) in [1] and 5.97 µM (active) in experiment [9]. Besides, the result (in experiment [2]; in [3]; in experiment [5]; in [6]; with HGF (gene 3082); in experiment [7]) was inactive. The outcome in experiment [8] was inactive.
Take `O=P1(N(CCCl)CCCl)NCCCO1` (stereo not drawn): the call (in [1]; in experiment [2]; in experiment [3]; in experiment [4]; in experiment [6]; with HGF (gene 3082)) was inactive. Also, the compound was called inactive in [7], in experiment [8] and in [9].
In the case of `CCC(C)(C)c1ccc(O)cc1`, the result in experiment [1], in experiment [2], in experiment [3], in experiment [4], in experiment [5] and in experiment [6] was inactive. The result (in the experiment with HGF (gene 3082); in experiment [7]; in [8]; in experiment [9]) was inactive.
